Reference: paper PMC5540273 (PLoS ONE, 2017)

test system: T1, AMPK-alpha1; details: concentration: 1 μM, replicates: in singlicate; n = 1
T1 construct: gene PRKAA1
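Also: KINOMEscan kinase panel screen.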

**Q.** Which “%Inh” value does the source give for `O=C1NC(=O)C(c2ccccc2Cl)=C1Nc1cccc(Cl)c1` [SB-342409] here?
**A.** Its value is 0%.

**Q.** For `COc1ccc(C2=C(Nc3cccc(O)c3)C(=O)NC2=O)cc1` [SB-390766], which “%Inh” value is on record?
**A.** The value was 100%.

**Q.** How did the “%Inh” value turn out when `CN(C)CCNS(=O)(=O)c1ccc(-c2ccnc3[nH]ccc23)cc1` [GSK977620] was run?
**A.** Its value is 53%.

**Q.** With `CC(C)c1nc(-c2cccc(NS(=O)(=O)c3c(F)cccc3F)c2)c(-c2ccnc(Nc3ccc(N4CCOCC4)nc3)n2)s1.Cl` [GSK1723980] as the compound, how does the “%Inh” value read?
**A.** Its value is 74%.

**Q.** Which “%Inh” value does the source give for `CCn1cnc2c(NCc3ccccc3)ncnc21` [SKF-96418] here?
**A.** The value was 3%.

**Q.** With `COC(=O)Nc1nc2cc(Oc3ccc(NC(=O)Nc4cccc(SC)c4)cc3)ccc2[nH]1.Cl` [GW697999] as the compound, how does the “%Inh” value read?
**A.** Its value is 5%.

**Q.** For `O=C(Nc1n[nH]c2nc(-c3cccc(O)c3)ccc12)C1CC1` [SB-711805], which “%Inh” value is on record?
**A.** Its value is 0%.

**Q.** For `CN(c1ccc(F)c(NC(=O)c2cccc(OC(C)(C)C#N)c2Cl)c1)c1ccc2nc(NC(=O)C3CC3)sc2n1`, which “%Inh” value is on record?
**A.** The value was 0%.

**Q.** Which “%Inh” value does the source give for `Cc1nn2c(=O)cc(N3CCO[C@H](C)C3)nc2n1Cc1cccc(Cl)c1Cl` [GSK2373693] here?
**A.** The value was 0%.

**Q.** How did the “%Inh” value turn out when `Cl.O=C(Nc1ccc(Oc2ccc3[nH]c(NC(=O)c4ccco4)nc3c2)cc1)Nc1cc(C(F)(F)F)ccc1F` [GW683134] was run?
**A.** The value was 0%.

**Q.** How did the “%Inh” value turn out when `N#CC1(c2cccc(C(=O)Nc3cccc(Oc4ccc5nc(NC(=O)C6CC6)sc5n4)c3)c2)CC1` was run?
**A.** The value was 17%.

**Q.** For `COC(=O)Nc1nc2ccc(Oc3ccc(CC(=O)Nc4cc(C(F)(F)F)ccc4F)cc3)cc2[nH]1` [GW680903], which “%Inh” value is on record?
**A.** The value was 0%.

**Q.** For `O=C(Nc1n[nH]c2nc(-c3ccccc3O)ccc12)C1CC1` [SB-711880], which “%Inh” value is on record?
**A.** The value was 90%.

**Q.** With `CNc1nccc(-c2ccc3c(N)n[nH]c3c2)n1` [GSK2206003] as the compound, how does the “%Inh” value read?
**A.** Its value is 0%.

**Q.** Which “%Inh” value does the source give for `O=C(Nc1n[nH]c2cc(-c3cccs3)ccc12)C1CC1` [SB-731284] here?
**A.** Its value is 0%.

**Q.** Which “%Inh” value does the source give for `CC(C)(C)c1ccc(C(=O)Nc2cn3cc(-n4ccnc4)ccc3n2)cc1` here?
**A.** Its value is 14%.

**Q.** Which “%Inh” value does the source give for `Cc1ccc(Nc2ccnc(Nc3ccc(C)c(F)c3)n2)cc1O.Cl` [GW582868] here?
**A.** Its value is 0%.

**Q.** For `Fc1cc(Cl)ccc1Nc1ccnc2cc(-c3ccc(CN4CCOCC4)o3)ccc12` [GW560109], which “%Inh” value is on record?
**A.** The value was 0%.

**Q.** How did the “%Inh” value turn out when `Nc1cccc(-c2ccc3c(N)n[nH]c3c2)c1` [GSK2193613] was run?
**A.** The value was 0%.

**Q.** With `Nc1ncnc2scc(-c3ccc(NC(=O)Cc4cc(F)ccc4F)cc3)c12.O=C(O)C(F)(F)F` [SB-731254-M] as the compound, how does the “%Inh” value read?
**A.** The value was 18%.

**Q.** Which “%Inh” value does the source give for `COc1cccc(-c2nc(-c3ccccc3)[nH]c2-c2ccncc2)c1` [SB-610250] here?
**A.** The value was 17%.

**Q.** `Cc1cccc(Nc2nc(NCCN)ncc2C(N)=O)c1` [GSK1292139] was tested. Which “%Inh” value did it give?
**A.** Its value is 0%.

**Q.** For `CN1CCN(Cc2ccc(NC(=O)Nc3ccc(N(C)c4ccnc(Nc5ccc(CS(C)(=O)=O)cc5)n4)cc3)cc2)CC1.Cl` [GW827654], which “%Inh” value is on record?
**A.** Its value is 34%.

**Q.** Which “%Inh” value does the source give for `CN(c1ccc(NC(=O)Nc2cccc(Cl)c2)cc1)c1ccnc(N)n1.Cl` [GW830707] here?
**A.** The value was 0%.

test system: T2, AMPK-alpha2; details: concentration: 1 μM, replicates: in singlicate; n = 1
T2 construct: gene PRKAA2

**Q.** `COc1ccc(NC(=O)c2ccoc2)cc1-c1ccc(C(=O)NCC2CC2)cc1` [GW810437] was tested. Which “%Inh” value did it give?
**A.** Its value is 0%.

**Q.** With `CC(=O)Nc1cn2nc(Oc3cccc(NC(=O)c4cccc(C(F)(F)F)c4)c3)ccc2n1` as the compound, how does the “%Inh” value read?
**A.** The value was 8%.

**Q.** Which “%Inh” value does the source give for `Cc1ccc(C)c(NC(=O)Nc2ccc(C)c(-c3ccc(C(=O)Nc4ccncc4)cc3)c2)c1` [GSK1398473] here?
**A.** Its value is 0%.

**Q.** `CN(C)c1ncnc2nc[nH]c12` [SKF-31736] was tested. Which “%Inh” value did it give?
**A.** The value was 0%.

**Q.** `Cc1ccc(O)cc1Nc1ccnc2cc(-c3ccc(CN4CCCCC4)o3)ccc12` [GW557777] was tested. Which “%Inh” value did it give?
**A.** The value was 0%.

**Q.** `Cl.Cl.NCC(NC(=O)c1cc(-c2cccnc2)c(-c2ccnc3[nH]ccc23)s1)c1ccccc1` (stereo not shown) [GSK1323434] was tested. Which “%Inh” value did it give?
**A.** The value was 0%.

**Q.** For `CC(C)NCC(Cc1ccccc1)NC(=O)c1cc(Br)c(-c2ccnc3[nH]ccc23)s1.Cl.Cl` (stereo not shown) [GSK1383281], which “%Inh” value is on record?
**A.** Its value is 41%.

**Q.** For `COc1cccc(NC(=O)NCCNc2ccnc(Nc3ccc(F)cc3)n2)c1` [GSK1379879], which “%Inh” value is on record?
**A.** Its value is 0%.

**Q.** Which “%Inh” value does the source give for `Cc1cc(-c2ccnc(Nc3cccc(C#N)c3)n2)cc(C)c1O` [GSK1440913] here?
**A.** Its value is 32%.

**Q.** How did the “%Inh” value turn out when `Cc1ccc(O)cc1Nc1ccnc2ccc(C(C)(C)C)cc12` [GW856805] was run?
**A.** Its value is 19%.

**Q.** For `O=C(Nc1n[nH]c2nc(-c3ccccc3)ccc12)C1CC1` [SB-708999], which “%Inh” value is on record?
**A.** Its value is 12%.

**Q.** Which “%Inh” value does the source give for `Cl.Cl.NC(CNC(=O)c1cc(Br)c(-c2ccnc3[nH]ccc23)s1)c1ccccc1` (stereo not shown) [GSK1322949] here?
**A.** Its value is 46%.

**Q.** Which “%Inh” value does the source give for `Cn1cc(-c2cnc(N)c3c(-c4ccc5c(c4)CCN5C(=O)Cc4ccccc4)csc23)cn1` [GSK2593074] here?
**A.** The value was 0%.

**Q.** `O=C1NC(=O)C(c2ccccc2Cl)=C1Nc1cccc(Cl)c1` [SB-342409] was tested. Which “%Inh” value did it give?
**A.** The value was 11%.

**Q.** Which “%Inh” value does the source give for `COc1ccc(C2=C(Nc3cccc(O)c3)C(=O)NC2=O)cc1` [SB-390766] here?
**A.** The value was 10%.

**Q.** With `CN(C)CCNS(=O)(=O)c1ccc(-c2ccnc3[nH]ccc23)cc1` [GSK977620] as the compound, how does the “%Inh” value read?
**A.** Its value is 43%.

**Q.** Which “%Inh” value does the source give for `CC(C)c1nc(-c2cccc(NS(=O)(=O)c3c(F)cccc3F)c2)c(-c2ccnc(Nc3ccc(N4CCOCC4)nc3)n2)s1.Cl` [GSK1723980] here?
**A.** Its value is 91.4%.

**Q.** Which “%Inh” value does the source give for `CCn1cnc2c(NCc3ccccc3)ncnc21` [SKF-96418] here?
**A.** The value was 0%.

**Q.** With `COC(=O)Nc1nc2cc(Oc3ccc(NC(=O)Nc4cccc(SC)c4)cc3)ccc2[nH]1.Cl` [GW697999] as the compound, how does the “%Inh” value read?
**A.** The value was 0%.

**Q.** How did the “%Inh” value turn out when `O=C(Nc1n[nH]c2nc(-c3cccc(O)c3)ccc12)C1CC1` [SB-711805] was run?
**A.** The value was 0%.

**Q.** How did the “%Inh” value turn out when `CN(c1ccc(F)c(NC(=O)c2cccc(OC(C)(C)C#N)c2Cl)c1)c1ccc2nc(NC(=O)C3CC3)sc2n1` was run?
**A.** The value was 0%.

**Q.** Which “%Inh” value does the source give for `Cc1nn2c(=O)cc(N3CCO[C@H](C)C3)nc2n1Cc1cccc(Cl)c1Cl` [GSK2373693] here?
**A.** Its value is 11%.

**Q.** With `Cl.O=C(Nc1ccc(Oc2ccc3[nH]c(NC(=O)c4ccco4)nc3c2)cc1)Nc1cc(C(F)(F)F)ccc1F` [GW683134] as the compound, how does the “%Inh” value read?
**A.** The value was 16%.

**Q.** How did the “%Inh” value turn out when `N#CC1(c2cccc(C(=O)Nc3cccc(Oc4ccc5nc(NC(=O)C6CC6)sc5n4)c3)c2)CC1` was run?
**A.** The value was 27%.

**Q.** `COC(=O)Nc1nc2ccc(Oc3ccc(CC(=O)Nc4cc(C(F)(F)F)ccc4F)cc3)cc2[nH]1` [GW680903] was tested. Which “%Inh” value did it give?
**A.** Its value is 0%.

**Q.** `O=C(Nc1n[nH]c2nc(-c3ccccc3O)ccc12)C1CC1` [SB-711880] was tested. Which “%Inh” value did it give?
**A.** Its value is 0%.

**Q.** For `CNc1nccc(-c2ccc3c(N)n[nH]c3c2)n1` [GSK2206003], which “%Inh” value is on record?
**A.** Its value is 0%.

**Q.** How did the “%Inh” value turn out when `O=C(Nc1n[nH]c2cc(-c3cccs3)ccc12)C1CC1` [SB-731284] was run?
**A.** The value was 0%.

**Q.** With `CC(C)(C)c1ccc(C(=O)Nc2cn3cc(-n4ccnc4)ccc3n2)cc1` as the compound, how does the “%Inh” value read?
**A.** Its value is 0%.

**Q.** With `Cc1ccc(Nc2ccnc(Nc3ccc(C)c(F)c3)n2)cc1O.Cl` [GW582868] as the compound, how does the “%Inh” value read?
**A.** Its value is 0%.

**Q.** `Fc1cc(Cl)ccc1Nc1ccnc2cc(-c3ccc(CN4CCOCC4)o3)ccc12` [GW560109] was tested. Which “%Inh” value did it give?
**A.** Its value is 21%.

**Q.** Which “%Inh” value does the source give for `Nc1cccc(-c2ccc3c(N)n[nH]c3c2)c1` [GSK2193613] here?
**A.** The value was 16%.

**Q.** `Nc1ncnc2scc(-c3ccc(NC(=O)Cc4cc(F)ccc4F)cc3)c12.O=C(O)C(F)(F)F` [SB-731254-M] was tested. Which “%Inh” value did it give?
**A.** Its value is 11%.

**Q.** With `COc1cccc(-c2nc(-c3ccccc3)[nH]c2-c2ccncc2)c1` [SB-610250] as the compound, how does the “%Inh” value read?
**A.** Its value is 2%.

**Q.** How did the “%Inh” value turn out when `Cc1cccc(Nc2nc(NCCN)ncc2C(N)=O)c1` [GSK1292139] was run?
**A.** The value was 0%.

**Q.** Which “%Inh” value does the source give for `CN1CCN(Cc2ccc(NC(=O)Nc3ccc(N(C)c4ccnc(Nc5ccc(CS(C)(=O)=O)cc5)n4)cc3)cc2)CC1.Cl` [GW827654] here?
**A.** Its value is 34%.

**Q.** For `CN(c1ccc(NC(=O)Nc2cccc(Cl)c2)cc1)c1ccnc(N)n1.Cl` [GW830707], which “%Inh” value is on record?
**A.** The value was 18%.
